# Test results published in ChEMBL document CHEMBL1201862, “PubChem BioAssay data set” (2004).
# Screen size: about 52,000 sequences; about 3,800 (7.3%) were called active. No stated cut-off is given here; in the data, active = GI50 up to about 1.1 µM and inactive = higher. The list is a sample of the results. Entries with a potency or affinity are not part of this list.
# System: HOP-92
row,Substance,GI50 [µM]
1,"[Bis(aminomethyl)diethylsilane]tetrachloroplatinum(IV), CHEMBL2146203",4.25
2,"[Bis(aminomethyl)dimethylsilane]dichloroplatinum (II), CHEMBL2146201",29.4
3,"[Bis(aminomethyl)pentamethylenesilane]dichloropaltinum(II), CHEMBL2146202",40.4
4,"[Bis(aminomethyl)dimethylsilane]tetrachloroplatinum(IV), CHEMBL2146190",14.4
5,"[Bis(aminomethyl)tetramethylenesilane]dichloropaltinum(II), CHEMBL2146205",28.4
6,"mu-(1,7-nanodiamine-N,N')bis-(cis-aminedichloroplatimum (II)), CHEMBL2146215",41.8
7,"cis-Bis[[(trimethylsilyl)methyl]amino]tetrachloroplatinum(IV), CHEMBL2146191",3.11
8,"[Bis(aminomethyl)pentamethylenesilane]tetrachloropaltinum(IV), CHEMBL2146204",24.2
9,"[Bis(aminomethyl)ethylmethylsilane]tetrachloroplatinum(IV), CHEMBL2146192",21.3
10,"[Bis(aminomethyl)tetramethylenesilane]tetrachloropaltinum(IV), CHEMBL2146189",21.5
11,"CISPLATIN, CHEMBL11359",3.74
